Results: PubChem BioAssay (NCI)
Compounds without any hit were thinned out: in the full panel of roughly 79,000, 15% have a hit. Activity calls are given as the source filed them. No stated cut-off is given here; in the data, active means growth inhibition above about 70%; inactive means the rest.

Columns and labels:
[1] = NCI Yeast Anticancer Drug Screen. Data for the rad52 strain (AID 147);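 further: 0% = growth of vehicle-treated control cultures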; conditions: S. cerevisiae rad52 mutant growth inhibition, active compounds read high
Summary of the method: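 Read-out: growth inhibition versus vehicle-treated controls. Cells were a DNA repair-deficient yeast strain treated with compounds.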

[2] = NCI Yeast Anticancer Drug Screen. Data for the wt1 strain (AID 149);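 further: 0% = growth of vehicle-treated wt1 cultures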; conditions: S. cerevisiae wt1 strain (SPY 50644) growth inhibition, active compounds read high
Summary of the method: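 Readout: yeast growth inhibition, normalised to vehicle controls, in the wt1 strain exposed to test compounds.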

[3] = NCI Yeast Anticancer Drug Screen. Data for the rad50EPP+ strain (AID 151);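 further: 0% = growth of vehicle-treated control cultures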; conditions: S. cerevisiae rad50 mutant strain, active compounds read high
Summary of the method: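 Growth inhibition read against vehicle controls in rad50EPP+ yeast, a strain altered in DNA damage repair, after compound exposure.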

[4] = NCI Yeast Anticancer Drug Screen. Data for the mgt1 strain (AID 153); conditions: S. cerevisiae mgt1 mutant growth inhibition, active compounds read high
Summary of the method: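 mgt1 yeast grown with test compound; read-out is growth inhibition versus vehicle-treated cultures.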

[5] = NCI Yeast Anticancer Drug Screen. Data for the rad50 strain (AID 155);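 further: 0% = growth of vehicle-only cultures of the same strain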; conditions: S. cerevisiae rad50 strain growth inhibition, active compounds read high
Summary of the method: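 Compounds were tested on a yeast strain with an engineered DNA damage repair alteration; the reported value is growth inhibition normalised to vehicle treatment.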

[6] = NCI Yeast Anticancer Drug Screen. Data for the mec2-1 strain (AID 157); conditions: S. cerevisiae mec2-1 strain, active compounds read high
Summary of the method: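 Yeast mec2-1 mutant treated with compound. Readout: growth inhibition vs vehicle controls.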

[7] = NCI Yeast Anticancer Drug Screen. Data for the rad14 strain (AID 159);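 further: 0% = growth of vehicle-treated control cultures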; conditions: S. cerevisiae rad14 strain growth inhibition, active compounds read high
Summary of the method: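 Compound-treated yeast with a defined DNA-repair lesion; growth inhibition normalised to vehicle-treated cultures.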

[8] = NCI Yeast Anticancer Drug Screen. Data for the sgs1 mgt1 strain (AID 161);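 further: 0% = growth of cultures given vehicle only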; conditions: S. cerevisiae sgs1 mgt1 strain, active compounds read high
Summary of the method: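 Mutant yeast exposed to compound; growth scored against vehicle-only wells.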

[9] = NCI Yeast Anticancer Drug Screen. Data for the CLN2oe strain (AID 163);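 further: 0% = growth of vehicle-only control cultures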; conditions: S. cerevisiae CLN2oe strain, active compounds read high
Summary of the method: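 Read-out: yeast growth inhibition, expressed relative to vehicle-only controls. The strain bears an engineered cell-cycle alteration.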

[10] = NCI Yeast Anticancer Drug Screen. Data for the cln2 rad14 strain (AID 165);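 further: 0% = growth equal to vehicle treated cultures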; conditions: S. cerevisiae cln2 rad14 strain, active compounds read high
Summary of the method: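 cln2 rad14 yeast strain; compound exposure; growth inhibition read vs vehicle controls.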

[11] = NCI Yeast Anticancer Drug Screen. Data for the bub3 strain (AID 167); conditions: S. cerevisiae bub3 mutant strain, active compounds read high
Summary of the method: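 Growth of a checkpoint-deficient yeast mutant is measured after compound exposure. Values represent inhibition relative to vehicle.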

[12] = NCI Yeast Anticancer Drug Screen. Data for the wt2 strain (AID 169);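 further: 0% = growth of vehicle-treated yeast cultures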; conditions: S. cerevisiae wt2 strain growth inhibition, active compounds read high
Summary of the method: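 Read-out: growth inhibition versus vehicle-treated control cultures after compound exposure of the yeast strain.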

[13] = NCI Yeast Anticancer Drug Screen. Data for the mlh1 strain (AID 171);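 further: 0% = growth of vehicle-treated control cultures of the same strain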; conditions: S. cerevisiae mlh1 strain growth inhibition, active compounds read high
Summary of the method: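 Read-out: growth inhibition versus vehicle controls. Strain: engineered yeast with a defined DNA repair or cell cycle defect, compound-treated.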

[14] = NCI Yeast Anticancer Drug Screen. Data for the sgs1 strain (AID 173);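 further: 0% = growth of vehicle-only control cultures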; conditions: S. cerevisiae sgs1 mutant, active compounds read high
Summary of the method: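 Read-out: yeast growth inhibition relative to vehicle controls, following compound exposure of a strain with a defined DNA repair/cell cycle alteration.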

[15] = NCI Yeast Anticancer Drug Screen. Data for the mlh1 rad18 strain (AID 175); conditions: S. cerevisiae mlh1 rad18 strain growth inhibition, active compounds read high
Summary of the method: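 Yeast w/ defined DNA-repair lesions; compound exposure; growth vs vehicle controls → % inhibition.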

[16] = NCI Yeast Anticancer Drug Screen. Data for the rad18 strain (AID 177); conditions: S. cerevisiae rad18 mutant growth inhibition, active compounds read high
Summary of the method: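 Readout: growth inhibition vs vehicle controls. Cells: genetically altered yeast strain, DNA repair defect.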

[17] = at 5.0 µM (retest, dose inferred, filed as 0.5)
[18] = at 50.0 µM (retest, dose inferred, filed as 5.0)

Measured: growth inhibition

CC1SC2(C(=O)Nc3ccc(Cl)cc32)N(c2ccc(Cl)cc2)C1=O (stereo unspecified)
active: [1]; at 33.0 µM 98% | [1]; at 100.0 µM 89% | [4]; at 33.0 µM 98% | [4]; at 100.0 µM 95% | [5]; at 33.0 µM 96% | [5]; at 50.0 µM 99.6% | [5]; at 100.0 µM 96% | [6]; at 33.0 µM 99% | [6]; at 50.0 µM 99.8% | [6]; at 100.0 µM 98% | [7]; at 33.0 µM 99% | [7]; at 100.0 µM 99% | [8]; at 50.0 µM 99.8% | [9]; at 33.0 µM 99% | [9]; at 100.0 µM 81% | [10]; at 50.0 µM 99.5% | [11]; at 33.0 µM 95% | [11]; at 50.0 µM 99.5% | [11]; at 100.0 µM 97% | [12]; at 33.0 µM 98% | [12]; at 100.0 µM 98% | [13]; at 33.0 µM 97% | [13]; at 100.0 µM 93% | [14]; at 33.0 µM 98% | [14]; at 100.0 µM 94% | [15]; at 50.0 µM 99.5% | [16]; at 33.0 µM 97% | [16]; at 100.0 µM 81%
inactive: [1]; at 1.2 µM -2% | [1]; at 3.7 µM 0% | [1]; at 11.0 µM 17% | [2]; at 1.2 µM -3% | [2]; at 3.7 µM -4% | [2]; at 11.0 µM -3% | [2]; at 33.0 µM 68% | [2]; at 100.0 µM 61% | [3]; at 1.2 µM -2% | [3]; at 3.7 µM -3% | [3]; at 11.0 µM -1% | [3]; at 33.0 µM -2% | [3]; at 100.0 µM 1% | [4]; at 1.2 µM -5% | [4]; at 3.7 µM -4% | [4]; at 11.0 µM 3% | [5]; at 1.2 µM -14% | [5]; at 3.7 µM 0% | [5]; [17] 20% | [5]; at 11.0 µM 10% | [5]; [18] -1% | [6]; at 1.2 µM -3% | [6]; at 3.7 µM 3% | [6]; [17] 11% | [6]; at 11.0 µM 18% | [6]; [18] 5% | [7]; at 1.2 µM -3% | [7]; at 3.7 µM -2% | [7]; at 11.0 µM 10% | [8]; [17] 15% | [8]; [18] 4% | [9]; at 1.2 µM -7% | [9]; at 3.7 µM -7% | [9]; at 11.0 µM 12% | [10]; [17] -1% | [10]; [18] -11% | [11]; at 1.2 µM 3% | [11]; at 3.7 µM 12% | [11]; [17] 28% | [11]; at 11.0 µM 31% | [11]; [18] 9% | [12]; at 1.2 µM -4% | [12]; at 3.7 µM -5% | [12]; at 11.0 µM -3% | [13]; at 1.2 µM -1% | [13]; at 3.7 µM -1% | [13]; at 11.0 µM 12% | [14]; at 1.2 µM -2% | [14]; at 3.7 µM 0% | [14]; at 11.0 µM 12% | [15]; [17] 8% | [15]; [18] -4% | [16]; at 1.2 µM -41% | [16]; at 3.7 µM 11% | [16]; at 11.0 µM 35%

N#CC(=Nc1ccccc1F)Nc1ccccc1F
inactive: [1]; at 1.2 µM -3% | [1]; at 3.7 µM -3% | [1]; at 11.0 µM -2% | [1]; at 33.0 µM 8% | [1]; at 100.0 µM 9% | [2]; at 1.2 µM -5% | [2]; at 3.7 µM -3% | [2]; at 11.0 µM -11% | [2]; at 33.0 µM -10% | [2]; at 100.0 µM -7% | [3]; at 1.2 µM 6% | [3]; at 3.7 µM 11% | [3]; at 11.0 µM 21% | [3]; at 33.0 µM 29% | [3]; at 100.0 µM 20% | [4]; at 1.2 µM -5% | [4]; at 3.7 µM -4% | [4]; at 11.0 µM -4% | [4]; at 33.0 µM 2% | [4]; at 100.0 µM -2% | [5]; at 1.2 µM 0% | [5]; at 3.7 µM 2% | [5]; [17] -6% | [5]; at 11.0 µM -1% | [5]; at 33.0 µM 5% | [5]; [18] -1% | [5]; at 50.0 µM -2.35% | [5]; at 100.0 µM 5% | [6]; at 1.2 µM -4% | [6]; at 3.7 µM -1% | [6]; [17] -4% | [6]; at 11.0 µM -4% | [6]; at 33.0 µM 8% | [6]; [18] 8% | [6]; at 50.0 µM -2.55% | [6]; at 100.0 µM 10% | [7]; at 1.2 µM -5% | [7]; at 3.7 µM -4% | [7]; at 11.0 µM -4% | [7]; at 33.0 µM 10% | [7]; at 100.0 µM 12% | [8]; [17] -3% | [8]; [18] 15% | [8]; at 50.0 µM 12.1% | [9]; at 1.2 µM 1% | [9]; at 3.7 µM 0% | [9]; at 11.0 µM 5% | [9]; at 33.0 µM 11% | [9]; at 100.0 µM 26% | [10]; [17] -1% | [10]; [18] -3% | [10]; at 50.0 µM -0.6% | [11]; at 1.2 µM -3% | [11]; at 3.7 µM -3% | [11]; [17] -2% | [11]; at 11.0 µM -1% | [11]; at 33.0 µM 5% | [11]; [18] 3% | [11]; at 50.0 µM 8.55% | [11]; at 100.0 µM -2% | [12]; at 1.2 µM -2% | [12]; at 3.7 µM -3% | [12]; at 11.0 µM -5% | [12]; at 33.0 µM 2% | [12]; at 100.0 µM 3% | [13]; at 1.2 µM -1% | [13]; at 3.7 µM -5% | [13]; at 11.0 µM -6% | [13]; at 33.0 µM -2% | [13]; at 100.0 µM 5% | [14]; at 1.2 µM -3% | [14]; at 3.7 µM -7% | [14]; at 11.0 µM -6% | [14]; at 33.0 µM 12% | [14]; at 100.0 µM 24% | [15]; [17] -7% | [15]; [18] 0% | [15]; at 50.0 µM 66.8% | [16]; at 1.2 µM -6% | [16]; at 3.7 µM -7% | [16]; at 11.0 µM -10% | [16]; at 33.0 µM -2% | [16]; at 100.0 µM 9%
